The values that follow come from PubChem BioAssay (NCI).

Compounds without any hit were thinned out: in the full panel of roughly 83,000, 20% have a hit.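 The test compound was applied at a single concentration to cells in 96-well plates for 48 hours, and percent growth was recorded.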 Unmarked numbers belong to inactive results. The source made the active and inactive calls. Rule for the calls: active = growth percent below 10; inactive = the rest.

Common to all, as to assay: NCI-60 one-dose screen, 48 h (100 = growth as untreated, 0 = no growth, -100 = all killed)
One assay has as its system NCI-H23 lung. Conditions: 10 µM unless noted.
The next assay concerns NCI-H226 lung. Particulars: 10 µM unless noted.
A further assay deals with NCI-H322M lung. Particulars: 10 µM unless noted.
The next assay concerns HOP-62 NSCLC. Particulars: 10 µM unless noted.
The next assay deals with NCI-H460 lung. Conditions: 10 µM unless noted.
The test system of another assay is HOP-92 NSCLC. Conditions: 10 µM.
The subject of a further assay is NCI-H522 lung. Conditions: 10 µM unless noted.
The next assay deals with A549/ATCC NSCLC. Particulars: 10 µM unless noted.
In a further assay the test system is 786-0 renal. Conditions: 10 µM unless noted.
The next assay relates to COLO 205 colon. Conditions: 10 µM unless noted.
A further assay relates to DU-145 prostate. Conditions: 10 µM unless noted.
Another assay has as its system K-562 leukemia. Particulars: 10 µM unless noted.
The next assay deals with MALME-3M melanoma. Particulars: 10 µM unless noted.
Another assay has as its system MDA-MB-231 breast. Particulars: 10 µM unless noted.
For another assay, the system named is SF-268 CNS. Particulars: 10 µM unless noted.
The test system of the next assay is SF-295 CNS. Conditions: 10 µM unless noted.
In the next assay the test system is SF-539 CNS. Conditions: 10 µM unless noted.
Another assay concerns UACC-257 melanoma. Particulars: 10 µM unless noted.

Turning to `CCn1c(SCC(=O)Nc2cccc(C(=O)/C=C/c3cc(OC)c(OC)c(OC)c3)c2)nc2ccccc2c1=O`, the growth in the assay with NCI-H23 lung was -17.1% (active); in the assay on NCI-H226 lung, 11.5%; in the assay on NCI-H322M lung it was 54.4%; in the assay with HOP-62 NSCLC, 53.8%; with NCI-H460 lung, 2.34% (active); with HOP-92 NSCLC, 34.6%. The growth in the assay with NCI-H522 lung is 38%; in the assay with A549/ATCC NSCLC, 41.1%; in the assay on 786-0 renal, 30.2%; in the assay with COLO 205 colon, 102%; with DU-145 prostate, 13.9%; with K-562 leukemia it was 13.4%. Moreover, the growth is 61.8% in the assay on MALME-3M melanoma; 23.4% with MDA-MB-231 breast; 37.7% in the assay on SF-268 CNS; 75% in the assay on SF-295 CNS; 24% in the assay with SF-539 CNS; 67.7% in the assay with UACC-257 melanoma.
`CCOC(=O)c1c(NC(=O)c2ccccc2C(F)(F)F)sc2c1CCC(=O)C2`: the growth in the assay on NCI-H23 lung was 23.3%; in the assay on NCI-H226 lung, 60.8%; in the assay with NCI-H322M lung it was 113%; in the assay with HOP-62 NSCLC it was 64.8%; in the assay with NCI-H460 lung, 33.3%; in the assay on HOP-92 NSCLC it was 40.1%. Besides, the growth in the assay with NCI-H522 lung is 5.03% (active); in the assay with A549/ATCC NSCLC, 97.5%; in the assay with 786-0 renal, 104%; in the assay on COLO 205 colon it was 56.7%; in the assay with DU-145 prostate it was 95.3%; in the assay with K-562 leukemia, 12.8%. Moreover, the growth is 73% in the assay with MALME-3M melanoma; 15.2% in the assay on MDA-MB-231 breast; 22.9% with SF-268 CNS; 41.6% in the assay on SF-295 CNS; -6.66% (active) in the assay on SF-539 CNS; 98.9% in the assay with UACC-257 melanoma.
Regarding `O=C(NNc1nc2cc(F)ccc2n2c(CN3CC4CNCC4C3)ccc12)c1cnccn1` (centres undefined), the growth in the assay on NCI-H23 lung was 35.4%; in the assay on NCI-H226 lung it was 25%; in the assay with NCI-H322M lung it was 31.8%; in the assay with HOP-62 NSCLC, 24.9%; in the assay on NCI-H460 lung, 4.93% (active); in the assay with HOP-92 NSCLC, 50.8%. Besides, the growth is 16.9% with NCI-H522 lung; 21.5% with A549/ATCC NSCLC; 16.3% with 786-0 renal; 18.3% with COLO 205 colon; 27.5% in the assay on DU-145 prostate; 15.6% in the assay with K-562 leukemia. The growth with MALME-3M melanoma is 18.9%; in the assay on MDA-MB-231 breast it was 39.5%; with SF-268 CNS it was 22.3%; in the assay with SF-295 CNS, 2.89% (active); with SF-539 CNS, 15.1%; with UACC-257 melanoma, 13.7%.
Take `COc1c(N2CC3CCCNC3C2)c(F)cc2c(=O)c(C(=O)N/N=C/c3ccc(F)cc3)cn(C3CC3)c12` (centres undefined): the growth in the assay on NCI-H23 lung was 87.9%; in the assay on NCI-H226 lung, 109%; in the assay on NCI-H322M lung it was 93.3%; in the assay with HOP-62 NSCLC, 98.9%; in the assay with NCI-H460 lung, 97.6%; in the assay with HOP-92 NSCLC, 50.2%. In addition, the growth in the assay with NCI-H522 lung is 94.1%; with A549/ATCC NSCLC, 91.5%; in the assay with 786-0 renal, 69.2%; in the assay with COLO 205 colon it was 96.3%; in the assay on DU-145 prostate it was 102%; in the assay on K-562 leukemia, 18.9%. The growth in the assay on MALME-3M melanoma was 86.3%; in the assay with MDA-MB-231 breast it was 82.3%; in the assay with SF-268 CNS, 82.9%; in the assay with SF-295 CNS it was 97.7%; in the assay on SF-539 CNS, 87.7%; in the assay with UACC-257 melanoma, 79.5%.
As to `C=C(C=O)[C@@H]1CC[C@]2(COC(C)=O)CC[C@]3(C)C(CC[C@@H]4[C@@]5(C)CC[C@H](OC(C)=O)C(C)(C)[C@@H]5CC[C@]43C)[C@@H]12` (some centres undefined), the growth with NCI-H23 lung was -22.4% (active); in the assay with NCI-H226 lung it was -55.5% (active); in the assay on NCI-H322M lung it was 40.5%; in the assay on HOP-62 NSCLC, 80.6%; in the assay with NCI-H460 lung it was -23.2% (active); with HOP-92 NSCLC it was -78.8% (active). In addition, the growth in the assay on NCI-H522 lung is -35.5% (active); in the assay with A549/ATCC NSCLC, 36.5%; in the assay with 786-0 renal, 2.99% (active); in the assay on COLO 205 colon it was -8.44% (active); in the assay on DU-145 prostate it was -53% (active); with K-562 leukemia it was 2.89% (active). The growth in the assay on MALME-3M melanoma is -64.7% (active); in the assay on MDA-MB-231 breast, -32.2% (active); in the assay on SF-268 CNS it was 6.02% (active); in the assay on SF-295 CNS, 0.392% (active); in the assay with SF-539 CNS it was -50.2% (active); with UACC-257 melanoma, -17.2% (active).
For `CC(=O)N1C(=S)NC(=O)C1CC(C)C` (centres undefined), the growth in the assay on NCI-H23 lung was 106%; in the assay with NCI-H226 lung, 100%; in the assay with NCI-H322M lung, 97.6%; with HOP-62 NSCLC it was 99.8%; in the assay with NCI-H460 lung, 106%; in the assay with HOP-92 NSCLC it was 98.9%. In addition, the growth was 94.9% with NCI-H522 lung; 101% in the assay on A549/ATCC NSCLC; 97.6% with 786-0 renal; 110% in the assay with COLO 205 colon; 110% with DU-145 prostate; 106% in the assay on K-562 leukemia. Also, the growth in the assay on MALME-3M melanoma is 102%; in the assay on MDA-MB-231 breast, 103%; in the assay with SF-268 CNS it was 102%; in the assay with SF-295 CNS it was 102%; with SF-539 CNS it was 102%; with UACC-257 melanoma it was 104%.
For the compound `N#Cc1cnc2ccc(-c3cnc(N)nc3)cc2c1N1CCc2cc(F)c(Cl)cc21`, the growth in the assay with NCI-H23 lung is 9.66% (active); in the assay on NCI-H226 lung, 9.54% (active); in the assay on NCI-H322M lung, 10%; with HOP-62 NSCLC it was 2.88% (active); in the assay with NCI-H460 lung, 7.28% (active); in the assay with HOP-92 NSCLC, -19% (active). For the same compound, the growth with NCI-H522 lung is 10.4%; in the assay with A549/ATCC NSCLC, 4.58% (active); in the assay on 786-0 renal, 3.11% (active); in the assay with COLO 205 colon it was 6.97% (active); with DU-145 prostate it was 13.3%; in the assay on K-562 leukemia it was 12%. The growth is -11.6% (active) in the assay with MALME-3M melanoma; 14.9% with MDA-MB-231 breast; 5.13% (active) in the assay on SF-268 CNS; -8.96% (active) in the assay on SF-295 CNS; -12.5% (active) with SF-539 CNS; 8.92% (active) in the assay on UACC-257 melanoma.
For the compound `COc1ccc2c(c1)c(CC(=O)[Se]CC(=O)O)c(C)n2C(=O)c1ccc(Cl)cc1`, the growth was 78.9% with NCI-H23 lung; 100% in the assay on NCI-H226 lung; 46.8% in the assay on NCI-H322M lung; 29.3% in the assay on HOP-62 NSCLC; 5.72% (active) with NCI-H460 lung; 93.7% in the assay with HOP-92 NSCLC. Further, the growth in the assay on NCI-H522 lung was 100%; in the assay with A549/ATCC NSCLC, 21.6%; in the assay with 786-0 renal, 106%; with COLO 205 colon, 129%; with DU-145 prostate, 85%; in the assay on K-562 leukemia, 95.8%. Further, the growth in the assay with MALME-3M melanoma was 112%; in the assay on MDA-MB-231 breast it was 54.1%; with SF-268 CNS it was 64.1%; with SF-295 CNS, 11.1%; with SF-539 CNS, 66.8%; with UACC-257 melanoma, 110%.
